# Gli-Sufu antag: Gli-Sufu pathway antagonism | AID 588413 | inhibition, % at 5 µM | hit rate 0.74% among 340,000 | Sufu-KO-LIGHT fibroblasts, Gli luciferase reporter luminescence;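 active = inhibition above about 55%, limit read from the data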
# 697 NFkB inh: inhibitors of the PMA/ionomycin-induced NF-kB reporter in 697 B cells | 697 B-cell NF-kB luciferase reporter, 16 h | inhibition, % at 4 µM | hit rate 0.33% among 330,000 | AID 435022; in the data active = inhibition above about 35%
# Jurkat NFkB inh: inhibitors of the PMA/ionomycin-induced NF-kB reporter in Jurkat cells | hit rate 0.53% among 330,000 | inhibition, % at 4 µM | PMA/ionomycin-induced NF-kB luciferase reporter, luminescence; in the data active = inhibition above about 50%
# Beta cell apopt: blocks beta cell apoptosis; INS-1E cytokine-induced death, ATP luminescence, 48 h; percent of positive-control rescue, neutral wells zero; protection from apoptosis, % (concentration not given with the values); hit rate 0.8% among 300,000; AID 435005;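 active = Every replicate reaches about 75%, or at least half do and their mean reaches it too, limit read from the data; inconclusive = At least half of replicates reach the limit but their mean does not; inactive = Under half of replicates reach the limit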;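 also: higher means more ATP so stronger rescue from cytokine killing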
# Mdm2 MdmX PPI: disrupts the human Mdm2-MdmX interaction; O15151+Q00987; inhibition, % at 8 µM; hit rate 3% among 330,000; AID 485346; SaOS-2 split-luciferase Mdm2/MdmX complementation, luminescence;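 active = inhibition of at least 50% at 8 µM in the primary screen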
# Target sequence (O15151 whole entry, looked up): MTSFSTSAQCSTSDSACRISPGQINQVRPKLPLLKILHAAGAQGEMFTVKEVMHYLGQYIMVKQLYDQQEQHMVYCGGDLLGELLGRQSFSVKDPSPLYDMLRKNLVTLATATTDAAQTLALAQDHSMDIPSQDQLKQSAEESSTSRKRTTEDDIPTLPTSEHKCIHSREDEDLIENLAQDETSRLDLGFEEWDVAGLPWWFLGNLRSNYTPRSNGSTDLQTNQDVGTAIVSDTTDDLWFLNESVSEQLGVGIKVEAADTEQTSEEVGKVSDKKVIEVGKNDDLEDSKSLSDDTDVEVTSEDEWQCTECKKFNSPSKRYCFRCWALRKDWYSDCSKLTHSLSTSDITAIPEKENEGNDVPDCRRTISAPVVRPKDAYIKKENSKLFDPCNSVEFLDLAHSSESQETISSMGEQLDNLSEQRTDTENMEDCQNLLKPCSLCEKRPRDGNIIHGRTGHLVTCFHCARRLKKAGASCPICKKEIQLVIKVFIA
# Target sequence (Q00987 whole entry, looked up): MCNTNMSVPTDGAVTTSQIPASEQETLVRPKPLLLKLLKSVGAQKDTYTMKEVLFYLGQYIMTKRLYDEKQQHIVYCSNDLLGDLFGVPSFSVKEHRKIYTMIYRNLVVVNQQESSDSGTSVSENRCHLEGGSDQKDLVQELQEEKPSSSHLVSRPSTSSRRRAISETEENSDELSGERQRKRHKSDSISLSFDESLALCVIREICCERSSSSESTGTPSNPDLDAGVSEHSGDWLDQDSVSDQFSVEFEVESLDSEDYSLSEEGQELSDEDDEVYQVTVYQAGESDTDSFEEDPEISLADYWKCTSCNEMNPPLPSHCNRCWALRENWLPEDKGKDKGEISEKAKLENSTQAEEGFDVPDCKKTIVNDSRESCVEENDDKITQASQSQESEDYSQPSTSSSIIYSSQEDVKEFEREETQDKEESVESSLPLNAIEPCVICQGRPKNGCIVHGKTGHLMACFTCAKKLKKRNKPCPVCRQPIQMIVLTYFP
# CSC inhib: cancer stem cell inhibition | cancer stem cell-like cells viability, luminescence | inhibition, % at 7.5 µM | hit rate 1.1% among 300,000 | AID 2717; in the data active = inhibition above about 75%; inconclusive = no clear call, values can overlap the other calls; tested in HMLE shEcad cells
# Hits are given with their value; n = inactive; u = inconclusive; x = no result given. Rows were chosen to be rich in hits. Some 4.5% of all compounds tested hit in one or more screens of this group.
SMILES,Gli-Sufu antag,697 NFkB inh,Jurkat NFkB inh,Beta cell apopt,Mdm2 MdmX PPI,CSC inhib
CCc1cccc2c(C(=O)CN3C(=O)NC(C)(c4cccc5ccccc45)C3=O)c[nH]c12 (centres undefined),n,n,n,n,n,104
CCOc1ccc(CCNC(=O)CCn2ccc3cc(S(=O)(=O)N4CCCC4)ccc32)cc1,n,n,n,n,n,n
COCCNC(=S)N(CCc1c(C)[nH]c2ccc(F)cc12)Cc1cccs1,n,n,n,n,n,n
COc1ccc(C(=O)/C=C/C(=O)N(CC(=O)NC2CCCCC2)Cc2cccs2)c(O)c1,n,n,n,n,n,76
CC1=NN(c2nc(-c3ccc(F)cc3)cs2)C(=O)C1,n,n,n,n,n,86
COc1ccccc1CNS(=O)(=O)c1ccc(Cl)s1,n,n,n,n,n,n
CCCCCCN1CC(=O)N2Cc3[nH]c4ccccc4c3C[C@H]2C1=O,n,n,n,n,n,n
Cc1cc(C)n2nc(SCc3nnc(SCc4ccccc4C)s3)nc2n1,n,n,n,103,n,n
Cc1sc(-n2c(C)cc(/C=C3\SC(=S)NC3=O)c2C)c(C#N)c1C,n,n,n,n,n,79
Cc1ccccc1NC(=O)NC1(C(=O)N2CCC(C(N)=O)CC2)CCCCC1,n,n,n,x,n,n
CC(/C=C1\SC(=S)N(c2ccc(C(=O)O)cc2)C1=O)=C\c1ccccc1,n,n,n,n,n,76
Cc1ccc(-c2csc(N3CCC(NS(=O)(=O)c4ccc5c(c4)OCCO5)CC3)n2)cc1,n,n,n,97,n,n
O=C(/C=C/Sc1ccccc1)c1ccc(Cl)cc1,n,n,n,n,n,102
COc1ccc(NC(=O)Cn2nnc(C(=O)NCc3ccc4c(c3)OCO4)c2N)c(OC)c1,n,n,n,x,n,n
Cc1cc(C)c2nc(NNC(=O)c3cc(=O)c4ccccc4o3)sc2c1,n,n,n,n,n,79
CC(NC(=O)C1=CC=CN2CCS(=O)(=O)N=C12)c1ccc(Cl)cc1Cl (centres undefined),n,n,n,x,n,x
COC(=O)c1ccccc1-c1ccc(/C=N/NC(=O)c2cc3ccccc3o2)o1,n,n,n,n,n,x
COc1ccccc1-n1c(=O)oc2ccc(Cl)cc2c1=O,n,n,n,104,n,x
Clc1ccc(Cl)c(OCCCCN2CCNCC2)c1,n,n,n,n,n,96
COC(=O)c1ccc(NC(=O)Cn2c(-c3nonc3N)nc3ccccc32)cc1,n,n,n,n,n,n
Cc1cc(C)n2c(SCC(=O)Nc3cccc(S(N)(=O)=O)c3)nnc2n1,n,n,n,n,n,n
Cc1ccc(NC(=O)Cn2c(O)c(N=NC(=O)c3cc4ccccc4cc3O)c3ccccc32)cc1,n,x,x,102.5,x,98.5
Cc1ccccc1C(=O)Nc1cccc(C(=O)N/N=C/c2cc(Cl)cc([N+](=O)[O-])c2O)c1,n,n,n,101.1,n,n
NC(=S)c1cc2ccc(O)cc2oc1=O,n,x,x,x,x,x
C[C@@H]1CC=C[C@H]2[C@H]1C(=O)N(Cc1ccccc1)[C@H]2c1ccc2ccccc2c1,n,n,n,n,n,86
SMILES,Gli-Sufu antag,697 NFkB inh,Jurkat NFkB inh,Beta cell apopt,Mdm2 MdmX PPI,CSC inhib
Cc1cccc(-n2c(=O)c3ccccc3n3c(=S)[nH]nc23)c1C,n,n,n,n,n,n
C=C(C)C1Cc2c(C)nn(-c3cccc4ccccc34)c2C1 (centres undefined),n,n,n,n,n,95.6
C=CCn1c(SCc2c(C)noc2C)nc2sc3c(c2c1=O)CCCCC3,n,n,n,x,n,94
COc1ccc(CN(CCC#N)CCC2(c3ccccc3)CC(C)N(C)CC2C)cc1OC (centres undefined),n,n,n,n,n,n
Cc1ccc(N=Cc2c(C)[nH]n(-c3nc4ccccc4[nH]3)c2=O)cc1,n,n,n,92,n,95
Cc1ccc(N/N=C(\Cc2nc3ccccc3[nH]2)c2ccccc2)cc1,n,x,x,n,x,92
NC(=O)c1sc(-c2ccsc2)cc1NS(=O)(=O)c1ccc(C(F)(F)F)cc1,n,n,n,n,n,79
COC(=O)c1ccc(CN(c2ccc(C(=O)O)c(O)c2)S(=O)(=O)c2ccc(Cl)c([N+](=O)[O-])c2)cc1,n,x,x,n,x,92.4
Cc1ccc(C(=O)Nc2nc(C)c(C(=O)Nc3ccc4c(c3)CCC4)s2)cc1,n,n,n,n,n,80.5
Cc1cc(C(N)=O)c2ccccc2n1,n,n,n,n,n,n
Cc1onc(C(=O)N2CCN(Cc3ccccc3)CC2)c1[N+](=O)[O-],n,n,n,n,n,n
Cc1cc(C(=O)CN2C(=O)C(=O)N(Cc3ccccc3)C2=O)c(C)n1Cc1ccccc1,n,n,n,n,n,97
CCn1c(SCC(=O)N2CCN(c3ccc(F)cc3)CC2)nc2ccccc2c1=O,n,n,n,n,n,77
CCCc1ccc(-c2cc(NC(=O)CSc3nnc(N)s3)n(-c3ccccc3)n2)cc1,n,n,n,n,n,85
CC(C)NC(=O)c1cc(-c2cccs2)nc2ccccc12,n,n,n,n,n,n
O=C1c2cc(Br)ccc2N(Cc2ccc(Br)cc2)S(=O)(=O)C1c1cc(Cl)c(Cl)cc1[N+](=O)[O-] (centres undefined),n,n,n,n,n,108
O=S(=O)(N/N=C1/CC(c2ccccc2)Oc2ccccc21)c1ccc(Br)cc1 (centres undefined),n,n,n,n,n,89
COc1ccc(S(=O)(=O)N2c3ccccc3OCC2C)cc1 (centres undefined),n,n,n,n,n,n
CCn1c(=O)c(C(=O)NCCc2ccccc2)c(O)c2ccccc21,n,n,n,n,n,95
O=C(O)Cc1cccc(=O)c(O)c1C(=O)O,n,x,x,x,x,x
C/C(CC(=O)Nc1ccc(Cl)c(C(F)(F)F)c1)=N\NC(=O)c1cc2ccccc2cc1O,n,n,n,n,n,76
CC(=O)Nc1ccc2c(c1)C(=O)c1cccc(C(=O)O)c1-2,n,x,x,x,x,x
Nc1cccc(C(=O)Nc2cccc3ncccc23)c1,n,n,n,n,n,n
Cc1ccc(C(C)(C)NC(=O)C2CCC(=O)N(CC3CCCCC3)C2)cc1 (centres undefined),n,n,n,n,n,n
COc1ccc(N2CC(C(=O)N/N=C/c3cc([N+](=O)[O-])ccc3O)CC2=O)cc1 (centres undefined),n,n,n,n,n,n
SMILES,Gli-Sufu antag,697 NFkB inh,Jurkat NFkB inh,Beta cell apopt,Mdm2 MdmX PPI,CSC inhib
COc1cccc(NC(=O)Nc2nc(SC)ns2)c1,n,n,n,x,n,n
O=[N+]([O-])c1ccc(-n2cnc3ccccc32)c([N+](=O)[O-])c1,n,n,n,118,n,n
Nc1c(C(O)(C(F)(F)F)C(F)(F)F)cc(C(O)(C(F)(F)F)C(F)(F)F)c2ccccc12,n,n,n,n,n,124
CCC(=O)Nc1ccc(/C(C)=N/NC(=O)c2c(Br)c(C)nn2C)cc1,n,n,n,n,n,n
c1ccc(C[n+]2c(-c3ccccc3)csc2Nc2ccccc2)cc1,n,n,n,n,n,83
CCOC(OCC)c1cn(Cc2ccc3c(c2)C(=O)c2ccccc2C3=O)nn1,x,n,n,n,n,n

# Screening results deposited in PubChem BioAssay by several laboratories.
